We go through 23 compounds from PubChem BioAssay (NCATS).

Results filed as inconclusive are left out. Values without a mark were called inactive. The source made the active and inactive calls. Calls come from the whole dose curve; as a rule, active = well fitted curve in the direction sought with a large enough effect; inconclusive = small, poorly fitted or top-dose-only effect, or another doubt; inactive = no such curve, though single readings can be large; an effect the other way counts as inactive or inconclusive.

In assay [1] the target is Cellular tumor antigen p53 (Homo sapiens) (UniProt P04637). Description: Primary qHTS for small molecule compounds that upregulate eGFP-tagged delta133p53alpha (in N-terminal) cells. (AID 2060322).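 For activation: series mostly up to about 56 µM; 0% = DMSO vehicle and 100% = reference activator.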 Note: nearly all actives have a fitted effect of over 75% in size. Note: potency is the fitted concentration of half-maximal effect. The conditions noted are these: NCI-H358 eGFP-delta133p53alpha fluorescence, 24 h; activation: hits give high values. The gist of the method: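 NCI-H358 cells pre-induced 24 h with 10 ng/ml doxycycline to express N-terminal eGFP-delta133p53alpha, then dosed 24 h at 37C without doxycycline; fixed, Hoechst-stained, GFP intensity by laser scanning cytometry, normalized to DMSO (0%) and 57.5 uM 5-azacytidine (100%).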

In assay [2] the target is Aldehyde dehydrogenase, mitochondrial (Homo sapiens) (UniProt P05091). Description: qHTS for Inhibitors of the Aldehyde Dehydrogenase Family (ALDH2) Primary screen (AID 2061308).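 Note: plate controls were vehicle for no effect and reference inhibitor for full effect; nearly all actives have a fitted effect of over 55% in size.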
Assay [3] addresses Retinaldehyde dehydrogenase 3 (Homo sapiens) (UniProt P47895). Kind of assay: qHTS for Inhibitors of the Aldehyde Dehydrogenase Family (ALDH1A3) Primary screen (AID 2061315).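 Note: plate controls were DMSO vehicle for no effect and reference inhibitor for full effect.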

Chain of Cellular tumor antigen p53 (Homo sapiens) (P04637 whole entry, looked up): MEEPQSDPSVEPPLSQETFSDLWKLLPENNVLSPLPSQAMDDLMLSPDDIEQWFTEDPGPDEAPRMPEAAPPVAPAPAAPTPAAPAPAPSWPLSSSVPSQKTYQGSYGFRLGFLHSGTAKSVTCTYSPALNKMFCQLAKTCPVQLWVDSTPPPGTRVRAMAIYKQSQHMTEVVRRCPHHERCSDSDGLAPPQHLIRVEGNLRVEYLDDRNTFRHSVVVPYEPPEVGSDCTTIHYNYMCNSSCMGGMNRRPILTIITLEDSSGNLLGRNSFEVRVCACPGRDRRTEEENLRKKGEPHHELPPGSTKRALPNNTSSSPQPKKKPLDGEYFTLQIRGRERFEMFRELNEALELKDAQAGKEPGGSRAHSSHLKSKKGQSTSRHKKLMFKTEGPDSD

Turning to `CC1=C2CC(=O)C(C)CC/C=C(\C)CC2OC1=O` (centres undefined), in assay [1], the activation was 8.93%. Also, the Potency entry in assay [2] and in assay [3] was “inactive” each time.

As to `COC(=O)c1ccc(OC)cc1O[C@@H]1O[C@H](CO[C@@H]2OC[C@@H](O)[C@H](O)[C@H]2O)[C@@H](O)[C@H](O)[C@H]1O`, the activation in assay [1] is -22.3%. Also, the Potency result in assay [2] and in assay [3] was “inactive” each time.

In the case of `CC1(C)CC[C@]2(C(=O)O)CC[C@]3(C)C(=CCC4[C@@]5(C)CC[C@H](O[C@@H]6O[C@H](C(=O)O)[C@@H](O)[C@H](O)[C@H]6O)C(C)(C)C5CC[C@]43C)C2C1` (some centres undefined), the activation in assay [1] was 11.5%. Besides, the Potency result in assay [2] and in assay [3] was “inactive” throughout.

For the compound `COc1cc([C@H]2OC[C@@H]3[C@@H](c4ccc(O[C@@H]5O[C@H](CO)[C@@H](O)[C@H](O)[C@H]5O)c(OC)c4)OC[C@]23O)ccc1O`, the activation in assay [1] was 3.57%. Further, the Potency result in assay [2] and in assay [3] was “inactive” each time.

On to `COc1cc(O[C@@H]2O[C@H](CO)[C@@H](O)[C@H](O)[C@H]2O)c(CCC(=O)OC[C@H]2O[C@@H](Oc3cc(OC)c(C4OC(=O)C(C)(O)C4O)cc3CCC(=O)O)[C@H](O)[C@@H](O)[C@@H]2O)cc1C1OC(=O)C(C)(O)C1O` (some centres undefined), for which the activation in assay [1] was -6.11%. The Potency result in assay [2] and in assay [3] was “inactive” in each case.

Regarding `CC[C@H]1OC(=O)[C@H](C)C(=O)[C@H](C)[C@@H](OC2O[C@H](C)C[C@H](N(C)C)[C@H]2O)[C@@H](C)C[C@@H](C)C(=O)/C=C/[C@]1(C)O` (some centres undefined), the activation in assay [1] is -4.58%. For the same compound, the Potency entry in assay [2] and in assay [3] was “inactive” in each case.

In the case of `CC(=O)O[C@H]1C[C@@]2(C)[C@@H](CC[C@H]3[C@@]4(C)C=CC(=O)[C@@H](C)[C@@H]4[C@H](O)C(=O)[C@@]32C)/C1=C(/CCC=C(C)C)C(=O)O`, the activation in assay [1] was 17.6%. In addition, the Potency result in assay [2] and in assay [3] was “inactive” each time.

In the case of `CCc1cc(S(=O)(=O)O)c2cc(C(C)C)cccc1-2`, the activation in assay [1] was 4.33%. Also, the Potency result in assay [2] and in assay [3] was “inactive” throughout.

For the compound `COC(=O)C1=COC(OC2OC(CO)C(O)C(O)C2O)C2C(C)C(OC(=O)/C=C/c3ccc(O)cc3)C(O)C12` (centres undefined), the activation in assay [1] was -8.93%. In addition, the Potency result in assay [2] and in assay [3] was “inactive” throughout.

On to `C[C@@H]1CC[C@]2(C(=O)O)CC[C@]3(C)C(=CCC4[C@@]5(C)C[C@@H](O)[C@H](O)[C@@](C)(CO)C5CC[C@]43C)C2[C@]1(C)O` (some centres undefined), for which the activation in assay [1] is 29.5%. For the same compound, the Potency entry in assay [2] and in assay [3] was “inactive” throughout.

For `Cc1cccc(-c2[nH]ncc2-c2ccnc3ccccc23)n1`, the activation in assay [1] is 8.93%. Moreover, the Potency result in assay [2] and in assay [3] was “inactive” each time.

In the case of `C=C1C(=O)OC2/C=C(\CO)CC/C=C(\C=O)C(OC)C(OC(=O)C(C)CC)C12` (centres undefined), in assay [1], the activation was -6.11%. Moreover, the Potency result in assay [2] and in assay [3] was “inactive” throughout.

As to `Oc1ccc2c(-c3c(-c4ccccn4)nn4c3CCC4)ccnc2c1`, the Potency in assay [1] is 26.9 µM (active). Moreover, the Potency entry in assay [2] and in assay [3] was “inactive” each time.

Take `C=CC(C)(CC/C=C(\C)C(=O)OC[C@H]1O[C@@H](OC(C)(C=C)CC/C=C(\C)C(=O)O[C@H]2[C@H](O)[C@@H](O)[C@H](OC(C)(C=C)CC/C=C(\C)C(=O)O)O[C@@H]2CO)[C@H](O)[C@@H](O)[C@@H]1O)O[C@@H]1O[C@H](CO)[C@@H](O)[C@H](O)[C@H]1O` (some centres undefined): the activation in assay [1] was -9.16%. Also, the Potency result in assay [2] and in assay [3] was “inactive” throughout.

Turning to `COc1ccc(NC(=O)C2C[C@H](C)CC[C@H]2C(C)C)cc1` (some centres undefined), the activation in assay [1] is 5.67%. Further, the Potency result in assay [2] and in assay [3] was “inactive” each time.

Regarding `CC1(CO)CCCC2(C)C1C(OC(=O)c1ccccc1)C=C1C(=O)OCC12O` (centres undefined), the Potency in assay [1] is 20.9 µM (active). For the same compound, the Potency result in assay [2] and in assay [3] was “inactive” in each case.

`CC1(O)CC(O)C2C(C(=O)O)=COC(OC3OC(CO)C(O)C(O)C3OC(=O)/C=C/c3ccc(O)cc3)C21` (centres undefined): in assay [1], the activation is -15.3%. Besides, the Potency entry in assay [2] and in assay [3] was “inactive” each time.

With `C=CC(=O)N1CCCC(n2nc(-c3ccc(Oc4ccccc4)cc3)c3c(N)ncnc32)C1` (centres undefined), the activation in assay [1] was 18.8%. Moreover, the Potency result in assay [2] and in assay [3] was “inactive” each time.

Take `CCOc1cccc(NC(=O)c2ccc(N3CCCC3)c(C(F)(F)F)c2)c1`: the activation in assay [1] is 5.67%. In addition, the Potency entry in assay [2] and in assay [3] was “inactive” in each case.

As for `CC(C)(C)NCc1cc(Nc2ccnc3cc(Cl)ccc23)c2c(c1O)CCCC2`, the activation in assay [1] is -11%. The results for the activity change, negative = inhibition in assay [2] and in assay [3] were -0.555% [at 0.464 µM] and -4.88% [at 0.464 µM], respectively.

For the compound `C/C1=C\[C@@H](C)C[C@@H](C)[C@@H](Cc2cnco2)OC(=O)/C(C)=C/[C@@H](C)C[C@@H](C)[C@@H](Cc2cnco2)OC1=O`, the activation in assay [1] was 0%. Besides, the Potency result in assay [2] and in assay [3] was “inactive” each time.

For `C=C1C(=O)OC2CC(COC(=O)C(C)C)=C(C(C)CCCOC(C)=O)[C@@H](OC(C)=O)C12` (some centres undefined), the activation in assay [1] is 6.87%. Further, the Potency result in assay [2] and in assay [3] was “inactive” throughout.

With `C/C=C1\[C@H](O[C@@H]2O[C@H](CO)[C@@H](O)[C@H](O)[C@H]2O)OC=C(C(=O)OC)[C@H]1CC(=O)OC`, in assay [1], the activation was 4.46%. For the same compound, the Potency entry in assay [2] and in assay [3] was “inactive” throughout.
